Experimental data published in PubChem BioAssay (NCATS).
Values joined by “and” are separate entries in the source; they are usually repeats but may differ in a detail not shown here. Equal values may be shown once. Records with an inconclusive call do not appear. Active and inactive are the calls of the source. Unless noted, the call rests on the fitted dose curve; in most records, active means well fitted inhibition curve with a large enough effect; inconclusive means small, poorly fitted or top-dose-only effect; inactive means flat fitted curve, though single readings scatter.

Biological target: Ubiquitin carboxyl-terminal hydrolase 1 (Homo sapiens) (UniProt O94782)
Sequence (O94782 whole entry, looked up): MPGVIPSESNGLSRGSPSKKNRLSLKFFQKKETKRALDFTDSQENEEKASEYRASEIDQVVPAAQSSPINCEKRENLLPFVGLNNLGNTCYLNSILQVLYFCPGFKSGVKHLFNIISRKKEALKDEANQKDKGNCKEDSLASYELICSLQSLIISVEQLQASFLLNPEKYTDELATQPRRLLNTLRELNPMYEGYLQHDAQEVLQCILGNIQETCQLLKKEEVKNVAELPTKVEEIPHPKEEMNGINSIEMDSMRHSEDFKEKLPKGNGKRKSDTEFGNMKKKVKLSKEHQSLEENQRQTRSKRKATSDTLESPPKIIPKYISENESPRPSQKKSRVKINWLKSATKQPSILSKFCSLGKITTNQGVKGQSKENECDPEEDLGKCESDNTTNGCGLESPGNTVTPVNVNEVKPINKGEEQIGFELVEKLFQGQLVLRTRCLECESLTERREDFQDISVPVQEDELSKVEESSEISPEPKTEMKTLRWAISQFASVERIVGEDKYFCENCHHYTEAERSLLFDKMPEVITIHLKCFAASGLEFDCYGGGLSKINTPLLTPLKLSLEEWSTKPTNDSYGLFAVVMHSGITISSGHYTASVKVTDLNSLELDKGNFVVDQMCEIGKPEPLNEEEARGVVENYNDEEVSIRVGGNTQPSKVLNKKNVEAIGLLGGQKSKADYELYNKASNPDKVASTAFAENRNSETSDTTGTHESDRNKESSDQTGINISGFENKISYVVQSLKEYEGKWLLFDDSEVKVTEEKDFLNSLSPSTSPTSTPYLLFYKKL
Assay: Inhibitors of USP1/UAF1: Pilot qHTS (AID 504865);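 further: rhodamine fluorescence freed from ubiquitin-rhodamine substrate followed over time; top concentration of the series differs between compounds; on the % scale 0 is the no-effect control and ±100 the full control effect; nearly all actives have a fitted effect of over 35% in size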
Settings: purified USP1/UAF1, Ub-rhodamine cleavage fluorescence; series mostly up to 114 µM; activity change, negative = inhibition: at the top concentration
Outline: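 USP1/UAF1 complex at 1 nM preincubated 15 min at room temperature with compound, then Ub-Rho substrate added at 150 nM final. Fluorescence (480/540 nm) read kinetically in 50 mM HEPES pH 7.8, 0.5 mM EDTA, 1 mM TCEP, 0.1 mg/ml BSA, 0.01% Tween-20.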

SMILES | Potency | activity change, negative = inhibition
NC(N)=O | inactive | –
OC[C@H]1O[C@@H]2O[C@H]3[C@H](O)[C@@H](O)[C@@H](O[C@H]4[C@H](O)[C@@H](O)[C@@H](O[C@H]5[C@H](O)[C@@H](O)[C@@H](O[C@H]6[C@H](O)[C@@H](O)[C@@H](O[C@H]7[C@H](O)[C@@H](O)[C@@H](O[C@H]1[C@H](O)[C@H]2O)O[C@@H]7CO)O[C@@H]6CO)O[C@@H]5CO)O[C@@H]4CO)O[C@@H]3CO | – | -4.19% (inactive)
Nc1nccs1 | – | -7.64% (inactive)
Oc1cccc(O)c1O | – | -11.3% (inactive)
OC[C@H]1O[C@@](CO)(O[C@H]2O[C@H](CO)[C@@H](O)[C@H](O)[C@H]2O)[C@@H](O)[C@@H]1O | – | -6.16% (inactive)
CO/N=C(/C(=O)N[C@@H]1C(=O)N2C(C(=O)O)=C(COC(N)=O)CS[C@H]12)c1ccco1 | – | -7.86% (inactive)
[O-][N+](=Nc1ccccc1)c1ccccc1 | – | -8.21% (inactive)
CCOC(C)OCC | – | 1.64% (inactive)
CC1=CCC2CC1C2(C)C (centres undefined) | – | -8.76% (inactive)
COC(=O)c1ccccc1O | – | -1.9% (inactive)
O.O.O.O.O.O.O.O=S(=O)([O-])[O-].[Co+2] | – | 3.5% (inactive)
NCCN | – | -5.82% (inactive)
O=c1n(CC2CO2)c(=O)n(CC2CO2)c(=O)n1CC1CO1 (centres undefined) | – | -10.6% (inactive)
C=C(C)C1CC=C(C)CC1 (centres undefined) | – | -0.947% (inactive)
CC[C@H]1OC(=O)[C@H](C)[C@@H](O[C@H]2C[C@@](C)(OC)[C@@H](O)[C@H](C)O2)[C@H](C)[C@@H](O[C@@H]2O[C@H](C)C[C@H](N(C)C)[C@H]2O)[C@](C)(O)C[C@@H](C)CN(C)[C@H](C)[C@@H](O)[C@]1(C)O | – | -2.57% (inactive)

Biological target: Bile acid receptor (Homo sapiens) (UniProt Q96RI1)
Sequence (Q96RI1 whole entry, looked up): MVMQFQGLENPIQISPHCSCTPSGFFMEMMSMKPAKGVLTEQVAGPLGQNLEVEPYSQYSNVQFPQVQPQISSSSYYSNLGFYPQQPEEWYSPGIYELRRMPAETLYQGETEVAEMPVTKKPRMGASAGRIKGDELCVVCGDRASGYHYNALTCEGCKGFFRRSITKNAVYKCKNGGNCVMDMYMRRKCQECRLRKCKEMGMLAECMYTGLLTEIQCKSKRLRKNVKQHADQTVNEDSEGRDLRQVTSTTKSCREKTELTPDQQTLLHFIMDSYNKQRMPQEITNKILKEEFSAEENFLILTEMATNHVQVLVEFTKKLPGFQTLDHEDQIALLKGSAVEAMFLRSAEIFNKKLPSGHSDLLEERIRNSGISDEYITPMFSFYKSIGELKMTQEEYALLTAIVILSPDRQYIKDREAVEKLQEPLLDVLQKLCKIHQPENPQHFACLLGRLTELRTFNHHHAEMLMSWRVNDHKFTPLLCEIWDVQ
Assay: qHTS assay for small molecule antagonists of farnesoid X receptor signaling (AID 588526; calls by dose curve; further: on the % scale 0 is the no-effect control and ±100 the full control effect)
Settings: HEK293T FXR-UAS-bla, beta-lactamase ratio, antagonist mode; series mostly up to 76.7 µM; activity change, negative = inhibition: at the top concentration
Outline: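 Concentration-response titrations were fitted to the Hill equation for half-maximal inhibition and maximal response, with data normalised to 50 uM chenodeoxycholic acid and DMSO control wells. Cells: FXR-UAS-bla HEK293T, dialyzed FBS.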

SMILES | activity change, negative = inhibition | outcome
CC(C)[C@@H]1CC[C@@H](C)C[C@H]1O | -4.91% (inactive) | –
c1ccc2ccccc2c1 | – | inactive
C=CC(C)(O)CC/C=C(\C)CCC=C(C)C (centres undefined) | -11.4% (inactive) | –
NCCO/C=C/[C@H](N)C(=O)O | -1.67% (inactive) | –
OCC(O)CO | – | inactive
CC/C=C\C/C=C\C/C=C\CCCCCCCC(=O)O | -11.4% (inactive) | –
O=P(O)(O)O | -4.14% (inactive) | –
OB(O)O | – | inactive

Biological target: Glucocorticoid receptor (Homo sapiens) (UniProt P04150)
Sequence (P04150 whole entry, looked up): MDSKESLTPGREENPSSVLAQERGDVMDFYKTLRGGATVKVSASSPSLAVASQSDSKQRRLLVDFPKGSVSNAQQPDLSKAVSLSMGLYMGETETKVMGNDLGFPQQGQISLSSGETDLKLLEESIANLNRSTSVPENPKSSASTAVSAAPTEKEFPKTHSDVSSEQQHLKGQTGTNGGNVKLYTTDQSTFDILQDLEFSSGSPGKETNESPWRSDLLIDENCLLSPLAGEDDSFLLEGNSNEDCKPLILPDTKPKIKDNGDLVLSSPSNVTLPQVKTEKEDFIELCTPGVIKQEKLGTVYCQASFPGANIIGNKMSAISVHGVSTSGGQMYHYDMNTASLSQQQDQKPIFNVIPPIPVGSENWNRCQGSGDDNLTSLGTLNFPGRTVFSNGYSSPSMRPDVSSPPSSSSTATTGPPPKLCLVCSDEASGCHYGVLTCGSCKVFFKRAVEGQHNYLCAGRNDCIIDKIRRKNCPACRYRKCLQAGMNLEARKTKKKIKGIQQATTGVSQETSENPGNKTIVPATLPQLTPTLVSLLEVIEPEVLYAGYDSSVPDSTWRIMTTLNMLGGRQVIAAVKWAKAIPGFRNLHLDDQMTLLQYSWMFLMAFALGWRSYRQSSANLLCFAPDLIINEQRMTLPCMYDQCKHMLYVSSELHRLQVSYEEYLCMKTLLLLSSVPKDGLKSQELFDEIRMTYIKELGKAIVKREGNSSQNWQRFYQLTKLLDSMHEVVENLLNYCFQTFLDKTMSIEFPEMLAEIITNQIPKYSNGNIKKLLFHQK
Assay: qHTS assay for small molecule antagonists of glucocorticoid receptor signaling (AID 588533; active means well fitted inhibition curve with a large enough effect in the signal ratio, with a control signal flat, not every such curve was filed as active; the % refers to the signal ratio;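 further: cells stimulated with 2 nM dexamethasone as agonist; on the % scale 0 is the no-effect control and ±100 the full control effect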)
Settings: HeLa MMTV-bla, GRE beta-lactamase ratio, antagonist mode, 18 h; series mostly up to 76.8 µM; activity change, negative = inhibition: at the top concentration
Outline: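 Antagonist-mode qHTS: compound titrations added to GRE-bla HeLa cells, then dexamethasone 2 nM final; 18 h, 37 C. CCF4 FRET fluorescence normalized to dexamethasone and DMSO; IC50 from Hill fit.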

SMILES | activity change, negative = inhibition | Potency
C[C@H](CCC(=O)O)[C@H]1CC[C@H]2[C@@H]3[C@H](O)C[C@@H]4C[C@H](O)CC[C@]4(C)[C@H]3C[C@H](O)[C@]12C | -0.385% (inactive) | –
Cc1ccc(S(=O)(=O)NCl)cc1 | 3.03% (inactive) | –
Nc1ccc(N=Nc2ccccc2)c(N)n1 | -23.4% (inactive) | –
CC(C)CCCCCCc1ccc(O)cc1 | 7.58% (inactive) | –
N[C@@H](Cc1cc(I)c(Oc2ccc(O)c(I)c2)c(I)c1)C(=O)O | -9.45% (inactive) | –
OC[C@H]1O[C@@H]2O[C@H]3[C@H](O)[C@@H](O)[C@@H](O[C@H]4[C@H](O)[C@@H](O)[C@@H](O[C@H]5[C@H](O)[C@@H](O)[C@@H](O[C@H]6[C@H](O)[C@@H](O)[C@@H](O[C@H]7[C@H](O)[C@@H](O)[C@@H](O[C@H]1[C@H](O)[C@H]2O)O[C@@H]7CO)O[C@@H]6CO)O[C@@H]5CO)O[C@@H]4CO)O[C@@H]3CO | 9.38% (inactive) | –
CO[C@@H]1[C@H](OC(=O)/C=C/C=C/C=C/C=C/C(=O)O)CC[C@]2(CO2)[C@H]1[C@@]1(C)O[C@@H]1CC=C(C)C | -26.7% (inactive) | –
C=CC(C)(O)CC/C=C(\C)CCC=C(C)C (centres undefined) | 5.43% (inactive) | –
NCCO/C=C/[C@H](N)C(=O)O | 0.316% (inactive) | –
OCC(O)CO | – | inactive
CO/N=C(/C(=O)N[C@@H]1C(=O)N2C(C(=O)O)=C(COC(N)=O)CS[C@H]12)c1ccco1 | 12.2% (inactive) | –
[O-][N+](=Nc1ccccc1)c1ccccc1 | 0.974% (inactive) | –
CCOC(C)OCC | 10.2% (inactive) | –
O=P(O)(O)O | -2.02% (inactive) | –
Cc1ccc(S(=O)(=O)O)cc1C | 5.66% (inactive) | –
CC1=CCC2CC1C2(C)C (centres undefined) | 15.7% (inactive) | –
OB(O)O | – | inactive
O=c1n(CC2CO2)c(=O)n(CC2CO2)c(=O)n1CC1CO1 (centres undefined) | -8.93% (inactive) | –
O=C(OCc1ccccc1)c1ccc(O)cc1 | -2.76% (inactive) | –
C=C(C)C1CC=C(C)CC1 (centres undefined) | – | inactive

Tested on: not listed separately
Assay: qHTS assay for small molecule antagonists of peroxisome proliferator-activated receptor delta signaling (AID 588535);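 further: cells co-treated with a PPAR-delta agonist as stimulator during compound exposure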
Settings: HEK293T PPARd-UAS-bla, beta-lactamase FRET ratio, 18 h; 460 nm channel
Outline: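 Reporter: UAS-bla under PPAR-delta response element, HEK293T host. Medium: 2% charcoal/dextran FBS. Dosing: titration, 18 hrs, 37 C. Detection: CCF4, 2 hrs RT, 405 ex/460 and 530 em.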

SMILES | max response
Cc1ccc(S(=O)(=O)NCl)cc1 | -27%
CC(C)[C@@H]1CC[C@@H](C)C[C@H]1O | -3.98%
Nc1ccc(N=Nc2ccccc2)c(N)n1 | -2.71% and -25%
CC(C)CCCCCCc1ccc(O)cc1 | -43.1%
CO | -4.23%
N[C@@H](Cc1cc(I)c(Oc2ccc(O)c(I)c2)c(I)c1)C(=O)O | 53.8%
c1ccc2ccccc2c1 | -2.63% and 30.7%
CO[C@@H]1[C@H](OC(=O)/C=C/C=C/C=C/C=C/C(=O)O)CC[C@]2(CO2)[C@H]1[C@@]1(C)O[C@@H]1CC=C(C)C | 39.3%
Nc1nccs1 | -9.51%
Oc1cccc(O)c1O | -13.9%
C=CC(C)(O)CC/C=C(\C)CCC=C(C)C (centres undefined) | 18.5%
NCCO/C=C/[C@H](N)C(=O)O | -3.12%
OCC(O)CO | -8.63%
OC[C@H]1O[C@@](CO)(O[C@H]2O[C@H](CO)[C@@H](O)[C@H](O)[C@H]2O)[C@@H](O)[C@@H]1O | -16.8%
[O-][N+](=Nc1ccccc1)c1ccccc1 | 22.2%
Cc1ccc(S(=O)(=O)O)cc1C | -12.1%
CC1=CCC2CC1C2(C)C (centres undefined) | -1.04%
C/C=C/C=C/C(=O)O | 0.118%
COC(=O)c1ccccc1O | -8.84% and 15.6%
OB(O)O | 1.13%
NCCN | 42.1%
